Out of some 5,500 compounds screened, about 2,000 (36%) were called active. Not shown: some 18% with an inconclusive outcome. No stated cut-off is given here; in the data, active means normalized growth mostly below about 0.91 (no sharp cut-off); inconclusive means no clear call, values can overlap the other calls; inactive means mostly above about 0.92. The list shows a part of the results.
Test: chemical genetic growth profiling, strain panel (AID 1159580);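 further: tested at 20 µM; growth read once vehicle control cultures reached saturation at 30 °C; 1 = growth at the plate median or of vehicle wells; lower values mean less growth of the strain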
Conditions: growth OD

Measured: normalized growth

C=CC1=C(C(=O)O)N2C(=O)[C@@H](NC(=O)/C(=N/O)c3csc(N)n3)[C@H]2SC1
inactive: S. cerevisiae deletion strains, locus YJR066W, strain TOR1, active compounds read low 0.95 | S. cerevisiae deletion strains, locus YJR075W, strain HOC1, active compounds read low 1.01 | S. cerevisiae deletion strains, locus YKL009W, strain mrt4, active compounds read low 0.995 | S. cerevisiae deletion strains, locus YKL068W, active compounds read low 1 | S. cerevisiae deletion strains, locus YKL085W, strain MDH1 (second series), active compounds read low 0.989 | S. cerevisiae deletion strains, locus YKL085W, strain MDH1, active compounds read low 0.989 | S. cerevisiae deletion strains, locus YKL160W, strain elf1, active compounds read low 1.02 | S. cerevisiae deletion strains, locus YKL190W, strain CNB1, active compounds read low 1.02 | S. cerevisiae deletion strains, locus YKR001C, strain vps1, active compounds read low 0.979 | S. cerevisiae deletion strains, locus YKR026C, strain gcn3, active compounds read low 1.03 | S. cerevisiae deletion strains, locus YKR091W, strain srl3, active compounds read low 1.02 | S. cerevisiae deletion strains, locus YLL001W, strain dnm1, active compounds read low 1.02 | S. cerevisiae deletion strains, locus YLL026W, active compounds read low 1.03 | S. cerevisiae deletion strains, locus YLL041C, strain sdh2, active compounds read low 1.02 | S. cerevisiae deletion strains, locus YLR027C, strain aat2, active compounds read low 1.02 | S. cerevisiae deletion strains, locus YLR039C, strain RIC1, active compounds read low 1.04 | S. cerevisiae deletion strains, locus YLR058C, strain SHM2, active compounds read low 0.996 | S. cerevisiae deletion strains, locus YLR102C, strain apc9, active compounds read low 0.997 | S. cerevisiae deletion strains, locus YLR113W, strain HOG1, active compounds read low 1.02 | S. cerevisiae deletion strains, locus YLR221C, strain rsa3, active compounds read low 1.04 | S. cerevisiae deletion strains, locus YLR258W, strain gsy2, active compounds read low 1.02 | S. cerevisiae deletion strains, locus YLR262C, strain YPT6 (second series), active compounds read low 1.04 | S. cerevisiae deletion strains, locus YLR262C, strain YPT6, active compounds read low 1.02 | S. cerevisiae deletion strains, locus YLR268W, strain sec22, active compounds read low 1 | S. cerevisiae deletion strains, locus YLR320W, strain mms22, active compounds read low 1.02 | S. cerevisiae deletion strains, locus YLR330W, strain CHS5, active compounds read low 0.992 | S. cerevisiae deletion strains, locus YLR342W, strain FKS1 (second series), active compounds read low 1.02 | S. cerevisiae deletion strains, locus YLR342W, strain FKS1, active compounds read low 1.03 | S. cerevisiae deletion strains, locus YLR357W, strain rsc2, active compounds read low 1.02 | S. cerevisiae deletion strains, locus YLR370C, strain arc18, active compounds read low 1.02 | S. cerevisiae deletion strains, locus YLR371W, strain rom2, active compounds read low 0.994 | S. cerevisiae deletion strains, locus YLR384C, strain iki3, active compounds read low 1.02 | S. cerevisiae deletion strains, locus YLR418C, strain cdc73, active compounds read low 0.998 | S. cerevisiae deletion strains, locus YML016C, strain PPZ1, active compounds read low 0.987 | S. cerevisiae deletion strains, locus YML032C, strain rad52, active compounds read low 1 | S. cerevisiae deletion strains, locus YML120C, strain ndi1, active compounds read low 1.02 | S. cerevisiae deletion strains, locus YML124C, strain tub3, active compounds read low 0.993 | S. cerevisiae deletion strains, locus YMR058W, strain fet3, active compounds read low 1.01 | S. cerevisiae deletion strains, locus YMR078C, strain ctf18, active compounds read low 0.989 | S. cerevisiae deletion strains, locus YMR125W, strain sto1, active compounds read low 1.03 | S. cerevisiae deletion strains, locus YMR129W, active compounds read low 1.01 | S. cerevisiae deletion strains, locus YMR205C, strain PFK2, active compounds read low 1.03 | S. cerevisiae deletion strains, locus YMR223W, strain ubp8, active compounds read low 0.994 | S. cerevisiae deletion strains, locus YMR231W, strain pep5, active compounds read low 1.02 | S. cerevisiae deletion strains, locus YMR263W, strain SAP30, active compounds read low 1.04 | S. cerevisiae deletion strains, locus YMR307W, strain GAS1, active compounds read low 1.05 | S. cerevisiae deletion strains, locus YNL067W, strain RPL9B, active compounds read low 1.08 | S. cerevisiae deletion strains, locus YNL071W, strain lat1, active compounds read low 1.02 | S. cerevisiae deletion strains, locus YNL128W, strain TEP1, active compounds read low 1.02 | S. cerevisiae deletion strains, locus YNL153C, strain GIM3, active compounds read low 1 | S. cerevisiae deletion strains, locus YNL183C, strain NPR1, active compounds read low 0.956 | S. cerevisiae deletion strains, locus YNL209W, strain ssb2, active compounds read low 1.01 | S. cerevisiae deletion strains, locus YNL233W, strain BNI4, active compounds read low 1 | S. cerevisiae deletion strains, locus YNL248C, strain rpa49, active compounds read low 1.04 | S. cerevisiae deletion strains, locus YNL250W, strain rad50, active compounds read low 0.99 | S. cerevisiae deletion strains, locus YNL271C, strain bni1, active compounds read low 0.99 | S. cerevisiae deletion strains, locus YNL298W, strain CLA4, active compounds read low 0.982 | S. cerevisiae deletion strains, locus YNL307C, strain MCK1, active compounds read low 1.01 | S. cerevisiae deletion strains, locus YNL322C, strain KRE1 (second series), active compounds read low 1.04 | S. cerevisiae deletion strains, locus YNL322C, strain KRE1, active compounds read low 1 | S. cerevisiae deletion strains, locus YNR049C, strain mso1, active compounds read low 1.02 | S. cerevisiae deletion strains, locus YNR052C, strain pop2, active compounds read low 1 | S. cerevisiae deletion strains, locus YOL006C, strain TOP1, active compounds read low 0.995 | S. cerevisiae deletion strains, locus YOL012C, strain htz1 1.75 | S. cerevisiae deletion strains, locus YOR001W, strain rrp6, active compounds read low 1.03 | S. cerevisiae deletion strains, locus YOR061W, strain CKA2, active compounds read low 0.994 | S. cerevisiae deletion strains, locus YOR069W, strain VPS5, active compounds read low 0.998 | S. cerevisiae deletion strains, locus YOR070C, strain gyp1, active compounds read low 1.01 | S. cerevisiae deletion strains, locus YOR080W, strain dia2, active compounds read low 1.04 | S. cerevisiae deletion strains, locus YOR083W, strain WHI5, active compounds read low 1.02 | S. cerevisiae deletion strains, locus YOR106W, strain vam3, active compounds read low 1.03 | S. cerevisiae deletion strains, locus YOR136W, strain idh2, active compounds read low 0.988 | S. cerevisiae deletion strains, locus YOR144C, strain elg1, active compounds read low 0.979 | S. cerevisiae deletion strains, locus YOR184W, strain ser1, active compounds read low 0.993 | S. cerevisiae deletion strains, locus YOR231W, strain MKK1, active compounds read low 0.978 | S. cerevisiae deletion strains, locus YOR265W, strain rbl2, active compounds read low 1.02 | S. cerevisiae deletion strains, locus YOR270C, strain vph1, active compounds read low 1.03 | S. cerevisiae deletion strains, locus YOR290C, strain snf2, active compounds read low 1.01 | S. cerevisiae deletion strains, locus YOR316C, strain cot1, active compounds read low 0.994 | S. cerevisiae deletion strains, locus YPL051W, strain arl3, active compounds read low 1.03 | S. cerevisiae deletion strains, locus YPL055C, strain LGE1, active compounds read low 1.03 | S. cerevisiae deletion strains, locus YPL078C, strain atp4, active compounds read low 1.02 | S. cerevisiae deletion strains, locus YPL106C, strain sse1, active compounds read low 1.04 | S. cerevisiae deletion strains, locus YPL240C, strain hsp82, active compounds read low 1.03 | S. cerevisiae deletion strains, locus YPL241C, strain CIN2, active compounds read low 1.01 | S. cerevisiae deletion strains, locus YPL256C, strain CLN2, active compounds read low 0.957 | S. cerevisiae deletion strains, locus YPR141C, strain kar3, active compounds read low 0.984 | S. cerevisiae deletion strains, locus YPR163C, strain tif3, active compounds read low 0.991 | S. cerevisiae deletion strains, locus YPR167C, strain met16, active compounds read low 0.994 | S. cerevisiae deletion strains, strain wtn01, active compounds read low 0.993 | S. cerevisiae strains, strain wild type, active compounds read low 1.03
